# Source: the supplement of paper PMC10849652
# The full data set covers some 8,800 targets. This sample favours those with a hit. About 0.5% of all pairs of compound and target were hits. A number with no mark means an inactive call.
# Legend:
# Test in all cases: log2 fold change, soluble protein after heating vs DMSO (PISA); higher = thermal stabilisation; K562 lysate, 10 uM; active = over 0.2 and 3.5 SD of the protein, either way, in both replicates (recomputed)
# [1] = compound: C=CC(=O)N1CCC[C@@H](n2nc(-c3ccc(Oc4ccccc4)cc3)c3c(N)ncnc32)C1 [ibrutinib]
# Procedure, shortened: (§1)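 Quantification was by TMTpro 16plex LC-MS/MS with equalised channel sums, applied to the supernatant after 21,000xg for 90 min. Samples were crude K562 extract at 1 mg/mL protein in PBS pH 7.4 with 1 mM MgCl2, treated with 10 μM compound for 30 min, heated for 3 min across 48°C-58°C, pooled and brought to 0.5% NP-40 at 4°C. Values are log-two fold changes in thermal stability relative to solvent controls, from duplicates.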
# [2] = compound: CC(=O)c1cnc2ccc(-c3cc(Cl)c(O)c(Cl)c3)nc2c1N[C@H]1CC[C@H](CN(C)C)CC1
# Procedure, shortened: as §1
# [3] = compound: CC(C)(C)Cn1c(N)nc2ccc(-c3[nH]c(C(C)(C)C)nc3-c3ccc(F)cc3)nc21 [ralimetinib]
# Procedure, shortened: as §1
# [4] = compound: CC(C)(O)CC(=O)NCCn1ccc2ncnc(Nc3ccc(Oc4cccc(C(F)(F)F)c4)c(Cl)c3)c21
# Procedure, shortened: as §1
# [5] = compound: CC(C)C1=C2N=C(C=C(N2N=C1)NCC3=CC=CC=C3)NCCCCCCN
# Procedure, shortened: as §1
# [6] = compound: CC1=C(C(CC(=O)N1)C2=CC=C(C=C2)C(F)(F)F)C(=O)NC3=C(C=C4C(=C3)C=NN4)F
# Procedure, shortened: as §1
# [7] = compound: CC1=C(C2=C(C=C1)C(=O)C3=CC=CC=C3N2CCCN)C
# Procedure, shortened: as §1
# [8] = compound: CC1=C(C=C(C=C1)NC(=O)C2=CC(=CC=C2)C(C)(C)C#N)NC3=CC4=C(C=C3)N=CN(C4=O)C
# Procedure, shortened: as §1
# [9] = compound: CC1=C(C=C(C=C1)NC(=O)C2=CC(=CC=C2)N(C)C)NC(=O)C3=CC=C(C=C3)O
# Procedure, shortened: as §1
# [10] = compound: CC1=CC=C(C=C1)SC2=C3C=C(SC3=CN=C2)C(=O)N
# Procedure, shortened: as §1
# [11] = compound: CCCS(=O)(=O)Nc1ccc(F)c(C(=O)c2c[nH]c3ncc(-c4ccc(Cl)cc4)cc23)c1F [vemurafenib]
# Procedure, shortened: as §1
# [12] = compound: CCCS(=O)(=O)Nc1ccc(F)c(C(=O)c2c[nH]c3ncc(Cl)cc23)c1F
# Procedure, shortened: as §1
# [13] = compound: CCN(CCCOc1ccc2c(Nc3cc(CC(=O)Nc4cccc(F)c4)[nH]n3)ncnc2c1)CCOP(=O)(O)O [barasertib]
# Procedure, shortened: as §1
# [14] = compound: CC[C@@H]1C(=O)N(C)c2cnc(Nc3ccc(C(=O)NC4CCN(C)CC4)cc3OC)nc2N1C1CCCC1
# Procedure, shortened: as §1
# [15] = compound: CC[C@@H]1C(=O)N(C)c2cnc(Nc3ccc(C(=O)N[C@H]4CC[C@H](N5CCN(CC6CC6)CC5)CC4)cc3OC)nc2N1C(C)C [volasertib]
# Procedure, shortened: as §1
# [16] = compound: CCn1c(C(=O)N(C2CC2)C2CC2)cc2c3c(ncn3C)c(Nc3cc(C)n(C)n3)nc21
# Procedure, shortened: as §1
# [17] = compound: CCn1cc(-c2ccnc3[nH]c(-c4cccc(CN(C)C)c4)cc23)c(-c2ccc(NC(=O)N(C)C)cc2)n1
# Procedure, shortened: as §1
# [18] = compound: CN1CCC(CNc2ccc3ncc(-c4cccc(OC(F)(F)F)c4)n3n2)CC1
# Procedure, shortened: as §1
# [19] = compound: CN1CCN(CCOc2cc(OC3CCOCC3)c3c(Nc4c(Cl)ccc5c4OCO5)ncnc3c2)CC1 [saracatinib]
# Procedure, shortened: as §1
# [20] = compound: CN1CCN(c2nc(C3=C(c4c[nH]c5ccccc45)C(=O)NC3=O)c3ccccc3n2)CC1 [sotrastaurin]
# Procedure, shortened: as §1
# Chain of UniProt Q9BWF3 (Q9BWF3 whole entry, looked up): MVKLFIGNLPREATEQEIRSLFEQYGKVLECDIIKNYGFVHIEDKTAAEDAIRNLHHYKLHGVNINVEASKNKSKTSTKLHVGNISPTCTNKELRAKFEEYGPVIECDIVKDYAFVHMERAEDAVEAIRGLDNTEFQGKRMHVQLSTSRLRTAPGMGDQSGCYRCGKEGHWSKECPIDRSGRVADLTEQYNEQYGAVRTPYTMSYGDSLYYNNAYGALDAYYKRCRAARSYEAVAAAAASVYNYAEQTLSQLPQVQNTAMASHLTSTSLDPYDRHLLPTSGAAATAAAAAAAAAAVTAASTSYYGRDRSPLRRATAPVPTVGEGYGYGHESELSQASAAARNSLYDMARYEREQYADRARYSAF
# Chain of UniProt Q86X10 (Q86X10 whole entry, looked up): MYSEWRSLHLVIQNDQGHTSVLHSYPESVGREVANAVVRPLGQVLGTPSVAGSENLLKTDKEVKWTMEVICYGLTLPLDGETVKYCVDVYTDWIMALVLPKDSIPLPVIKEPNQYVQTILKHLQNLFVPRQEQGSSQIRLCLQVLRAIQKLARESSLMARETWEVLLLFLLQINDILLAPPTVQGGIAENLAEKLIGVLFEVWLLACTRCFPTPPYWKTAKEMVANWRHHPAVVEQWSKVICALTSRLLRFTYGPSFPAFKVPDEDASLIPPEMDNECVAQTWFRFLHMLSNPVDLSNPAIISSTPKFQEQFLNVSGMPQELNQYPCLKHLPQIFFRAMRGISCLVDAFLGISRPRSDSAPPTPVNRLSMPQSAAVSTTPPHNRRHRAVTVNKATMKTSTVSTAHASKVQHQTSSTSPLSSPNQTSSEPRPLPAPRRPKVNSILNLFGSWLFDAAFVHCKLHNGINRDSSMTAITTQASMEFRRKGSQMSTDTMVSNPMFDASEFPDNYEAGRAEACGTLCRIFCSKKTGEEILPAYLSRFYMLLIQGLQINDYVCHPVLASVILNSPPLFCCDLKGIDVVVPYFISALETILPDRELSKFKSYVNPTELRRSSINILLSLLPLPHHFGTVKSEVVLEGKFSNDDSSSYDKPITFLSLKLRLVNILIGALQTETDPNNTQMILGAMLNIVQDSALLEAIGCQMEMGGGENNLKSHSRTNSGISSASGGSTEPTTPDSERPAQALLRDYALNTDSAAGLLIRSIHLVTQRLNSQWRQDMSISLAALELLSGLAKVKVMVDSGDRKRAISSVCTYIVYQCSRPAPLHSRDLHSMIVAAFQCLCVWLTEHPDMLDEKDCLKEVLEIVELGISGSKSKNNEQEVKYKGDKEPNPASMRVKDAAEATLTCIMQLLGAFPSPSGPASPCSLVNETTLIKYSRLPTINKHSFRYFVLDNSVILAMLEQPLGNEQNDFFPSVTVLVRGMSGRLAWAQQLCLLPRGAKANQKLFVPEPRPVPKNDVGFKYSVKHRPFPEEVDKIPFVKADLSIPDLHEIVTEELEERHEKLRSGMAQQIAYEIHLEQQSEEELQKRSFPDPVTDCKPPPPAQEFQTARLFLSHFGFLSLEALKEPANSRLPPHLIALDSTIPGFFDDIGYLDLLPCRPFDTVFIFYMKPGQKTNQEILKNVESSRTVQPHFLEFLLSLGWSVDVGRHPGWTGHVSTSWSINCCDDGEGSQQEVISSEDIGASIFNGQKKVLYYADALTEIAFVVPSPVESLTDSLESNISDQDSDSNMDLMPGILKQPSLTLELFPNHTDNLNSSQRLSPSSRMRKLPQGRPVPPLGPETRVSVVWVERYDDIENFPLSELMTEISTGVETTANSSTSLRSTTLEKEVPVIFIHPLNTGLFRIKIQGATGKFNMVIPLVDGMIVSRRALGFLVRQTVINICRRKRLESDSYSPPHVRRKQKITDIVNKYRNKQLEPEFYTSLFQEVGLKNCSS
# Chain of UniProt P04844 (P04844 whole entry, looked up): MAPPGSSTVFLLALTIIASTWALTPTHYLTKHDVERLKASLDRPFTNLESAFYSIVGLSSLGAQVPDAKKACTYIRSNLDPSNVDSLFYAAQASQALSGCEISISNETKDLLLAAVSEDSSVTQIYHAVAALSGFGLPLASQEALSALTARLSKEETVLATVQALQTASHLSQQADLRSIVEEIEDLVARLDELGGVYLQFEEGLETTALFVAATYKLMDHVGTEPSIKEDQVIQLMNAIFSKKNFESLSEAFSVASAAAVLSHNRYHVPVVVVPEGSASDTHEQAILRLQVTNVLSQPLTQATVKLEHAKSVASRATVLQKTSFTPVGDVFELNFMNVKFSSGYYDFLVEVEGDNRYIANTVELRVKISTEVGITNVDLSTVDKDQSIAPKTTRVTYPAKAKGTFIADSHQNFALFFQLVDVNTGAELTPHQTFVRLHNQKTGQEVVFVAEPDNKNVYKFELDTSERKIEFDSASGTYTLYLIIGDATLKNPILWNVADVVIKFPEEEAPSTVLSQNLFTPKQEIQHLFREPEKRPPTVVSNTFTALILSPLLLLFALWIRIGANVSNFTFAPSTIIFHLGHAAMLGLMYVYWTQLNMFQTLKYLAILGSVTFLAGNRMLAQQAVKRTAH
# Chain of UniProt P53805 (P53805 whole entry, looked up): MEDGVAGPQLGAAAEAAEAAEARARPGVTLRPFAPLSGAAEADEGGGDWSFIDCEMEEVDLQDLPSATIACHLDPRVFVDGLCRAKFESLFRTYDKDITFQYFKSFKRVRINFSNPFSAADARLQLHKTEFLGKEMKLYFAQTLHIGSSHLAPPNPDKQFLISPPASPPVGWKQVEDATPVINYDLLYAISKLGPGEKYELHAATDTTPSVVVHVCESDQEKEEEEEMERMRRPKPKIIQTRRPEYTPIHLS
# Chain of UniProt Q4ADV7 (Q4ADV7 whole entry, looked up): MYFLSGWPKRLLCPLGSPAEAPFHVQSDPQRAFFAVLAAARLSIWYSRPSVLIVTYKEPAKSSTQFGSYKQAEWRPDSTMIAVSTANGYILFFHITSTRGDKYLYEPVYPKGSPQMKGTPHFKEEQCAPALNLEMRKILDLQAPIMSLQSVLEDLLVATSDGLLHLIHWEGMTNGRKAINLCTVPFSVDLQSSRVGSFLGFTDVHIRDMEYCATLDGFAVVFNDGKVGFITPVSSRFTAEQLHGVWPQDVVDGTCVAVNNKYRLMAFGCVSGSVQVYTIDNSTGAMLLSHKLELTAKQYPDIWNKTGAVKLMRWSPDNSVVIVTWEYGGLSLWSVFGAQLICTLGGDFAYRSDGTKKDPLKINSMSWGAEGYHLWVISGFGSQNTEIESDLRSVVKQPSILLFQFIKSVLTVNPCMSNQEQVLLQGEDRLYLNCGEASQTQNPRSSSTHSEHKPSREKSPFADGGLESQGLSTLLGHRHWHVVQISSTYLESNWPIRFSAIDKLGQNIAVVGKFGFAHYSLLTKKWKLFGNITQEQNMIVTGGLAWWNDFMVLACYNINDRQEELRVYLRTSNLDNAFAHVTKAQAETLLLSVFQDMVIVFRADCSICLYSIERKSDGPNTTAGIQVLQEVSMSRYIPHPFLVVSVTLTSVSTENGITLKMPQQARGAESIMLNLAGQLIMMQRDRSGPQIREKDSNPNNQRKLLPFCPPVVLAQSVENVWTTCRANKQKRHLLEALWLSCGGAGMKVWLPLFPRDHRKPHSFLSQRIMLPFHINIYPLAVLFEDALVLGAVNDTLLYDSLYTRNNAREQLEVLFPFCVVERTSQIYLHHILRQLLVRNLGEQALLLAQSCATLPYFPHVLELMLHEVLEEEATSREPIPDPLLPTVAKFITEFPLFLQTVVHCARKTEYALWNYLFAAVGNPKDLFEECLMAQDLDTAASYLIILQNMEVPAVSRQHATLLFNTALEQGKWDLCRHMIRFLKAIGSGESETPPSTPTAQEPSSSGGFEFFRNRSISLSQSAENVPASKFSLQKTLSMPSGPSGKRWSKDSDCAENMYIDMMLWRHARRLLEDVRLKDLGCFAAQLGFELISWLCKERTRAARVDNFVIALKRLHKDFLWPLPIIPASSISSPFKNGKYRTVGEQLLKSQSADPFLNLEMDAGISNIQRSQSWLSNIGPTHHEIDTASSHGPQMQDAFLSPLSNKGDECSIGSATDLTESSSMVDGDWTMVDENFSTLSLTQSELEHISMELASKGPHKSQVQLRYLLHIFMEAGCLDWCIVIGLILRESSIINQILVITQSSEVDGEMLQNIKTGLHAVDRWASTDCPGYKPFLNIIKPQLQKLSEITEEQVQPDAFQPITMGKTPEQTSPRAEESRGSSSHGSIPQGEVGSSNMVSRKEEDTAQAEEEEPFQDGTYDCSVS
# Chain of UniProt Q9H0R6 (Q9H0R6 whole entry, looked up): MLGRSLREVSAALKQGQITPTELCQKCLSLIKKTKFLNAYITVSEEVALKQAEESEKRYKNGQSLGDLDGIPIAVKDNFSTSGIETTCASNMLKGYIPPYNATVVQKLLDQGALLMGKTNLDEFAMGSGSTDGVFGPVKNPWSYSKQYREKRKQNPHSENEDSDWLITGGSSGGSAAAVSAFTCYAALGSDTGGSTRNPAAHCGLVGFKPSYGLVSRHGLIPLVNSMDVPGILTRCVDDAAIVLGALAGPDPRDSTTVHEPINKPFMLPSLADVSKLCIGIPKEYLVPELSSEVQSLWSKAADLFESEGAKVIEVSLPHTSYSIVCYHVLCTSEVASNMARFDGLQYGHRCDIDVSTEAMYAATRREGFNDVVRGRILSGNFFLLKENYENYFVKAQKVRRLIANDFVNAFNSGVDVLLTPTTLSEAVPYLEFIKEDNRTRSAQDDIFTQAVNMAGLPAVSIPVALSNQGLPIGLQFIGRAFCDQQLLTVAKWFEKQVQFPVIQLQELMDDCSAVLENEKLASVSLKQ
# Chain of UniProt Q9P0P0 (Q9P0P0 whole entry, looked up): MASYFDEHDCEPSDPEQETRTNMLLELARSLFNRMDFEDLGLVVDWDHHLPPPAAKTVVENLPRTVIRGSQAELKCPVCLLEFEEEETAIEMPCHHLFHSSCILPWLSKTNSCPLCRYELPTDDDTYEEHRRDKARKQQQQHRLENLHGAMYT
# Chain of UniProt P11233 (P11233 whole entry, looked up): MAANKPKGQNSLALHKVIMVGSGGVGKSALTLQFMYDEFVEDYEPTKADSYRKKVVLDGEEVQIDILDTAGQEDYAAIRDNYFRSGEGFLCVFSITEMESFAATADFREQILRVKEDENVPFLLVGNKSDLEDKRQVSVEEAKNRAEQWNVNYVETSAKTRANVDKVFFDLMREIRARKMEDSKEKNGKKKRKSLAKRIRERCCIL
Target,log2 fold change [1],log2 fold change [2],log2 fold change [3],log2 fold change [4],log2 fold change [5],log2 fold change [6],log2 fold change [7],log2 fold change [8],log2 fold change [9],log2 fold change [10],log2 fold change [11],log2 fold change [12],log2 fold change [13],log2 fold change [14],log2 fold change [15],log2 fold change [16],log2 fold change [17],log2 fold change [18],log2 fold change [19],log2 fold change [20]
SEC16A isoform 5 (UniProt O15027),0.035,-0.021,-0.013,0.015,0.01,0.019,0.004,-0.121,0.011,-0.031,0.03,0.019,0.021,0.038,-0.028,0.006,0.008,-0.037,0.013,-0.01
QRSL1 (UniProt Q9H0R6),-0.171,-0.059,0.018,-0.064,0.066,-0.003,-0.073,-0.041,0.027,0.076,0.134,0.012,0.044,-0.004,-0.057,0.008,-0.178,-0.138,-0.056,0.071
RPN2 (UniProt P04844),-0.008,0.014,-0.004,-0.035,-0.021,0.008,0.021,-0.011,-0.015,-0.017,0.009,0.008,0.019,0,0.003,-0.003,-0.084,0.033,0.008,0.008
RECQL5 (UniProt O94762),0.014,-0.335,0.035,-0.015,0.055,0.03,-0.066,-0.044,0.035,-0.001,-0.028,-0.045,0.02,0.069,-0.187,-0.01,0.131,-0.222,0.018,0.003
RALA (UniProt P11233),0.009,-0.01,0.006,-0.05,0.034,-0.002,-0.001,0.057,-0.048,-0.023,0.033,0.004,-0.001,0.029,0.014,-0.023,-0.289 (active),0.169,-0.021,-0.027
RNF181 (UniProt Q9P0P0),0.043,-0.024,-0.001,-0.006,-0.005,-0.056,0.008,0.03,0,0.013,-0.06,0.025,0.179,-0.036,0.004,0.018,-0.013,-0.035,-0.03,-0.02
RPTOR (UniProt Q8N122),-0.042,0.008,-0.001,-0.045,-0.012,0.005,-0.039,0.005,0.038,0.01,-0.028,0.022,0.052,-0.024,-0.046,0.038,0.018,-0.039,0,0.046
RPS9 (UniProt P46781),-0.02,0.015,0.016,0.026,-0.007,-0.038,-0.095,-0.048,0.006,0.043,-0.037,-0.01,-0.003,-0.074,-0.005,0.03,0.302 (active),-0.063,0,-0.023
RCAN1 (UniProt P53805),-0.019,0.003,-0.004,0.012,0.002,0.026,-0.027,0.085,-0.02,0.02,0.028,0.061,0.034,-0.022,-0.026,-0.06,-0.024,0.041,0.025,-0.056
RNASEL (UniProt Q05823),-0.072,-0.033,0.037,-0.034,0,-0.023,0.001,0.01,0.013,0.027,-0.004,0.053,0.077,-0.017,-0.103,0.012,-0.006,-0.025,-0.011,0.024
RBM4 (UniProt Q9BWF3),0.006,0.021,0.008,-0.014,0.023,0.028,0.005,-0.154,0.025,-0.004,-0.013,-0.042,0.023,-0.053,-0.032,0.045,0.344 (active),-0.044,-0.013,-0.015
RIC1 (UniProt Q4ADV7),-0.129,-0.052,0.046,-0.074,0.038,-0.032,-0.065,0.113,0.027,-0.006,-0.055,0.021,-0.013,0.029,0.009,0.017,-0.29,0.004,-0.012,-0.008
RBM22 (UniProt Q9NW64),0.01,-0.007,-0.03,-0.044,-0.033,0.009,-0.014,0.043,-0.01,-0.006,-0.014,-0.007,0.022,0.078,-0.004,-0.004,0.058,0.025,0.01,-0.08
RALGAPB (UniProt Q86X10),0.066,-0.002,0.033,-0.038,0.003,-0.048,0.029,0.065,0.032,0.01,0.044,0.016,0.103,-0.008,-0.023,-0.013,-0.09,0.07,0.017,0.032
RTN4IP1 (UniProt Q8WWV3),0.073,0.02,0.012,0.028,-0.042,-0.398 (active),-0.011,-0.008,-0.015,-0.033,-0.02,0.047,-0.049,-0.018,-0.014,-0.007,0.058,-0.106,-0.048,0.015
SCO1 (UniProt O75880),0.029,0.006,-0.006,-0.072,-0.11,0.044,-0.011,0.021,-0.065,-0.023,-0.027,-0.012,-0.008,-0.009,0.025,-0.027,-0.01,0.016,0.006,0.016
